Experimental data as given in PubChem BioAssay AID720706 (Broad Institute, 2013).
About 5,500 (1.6%) of roughly 350,000 compounds were called active.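 How the source made its calls: active means significant combined selectivity score with lowered wild-type GFP, culture density cut under 30%, mutant RFP and density less affected; inactive means any of these conditions unmet.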 This excerpt belongs to a sample that is enriched for actives.

Test: GFP drop in mixed WT/humanized-ribosome E. coli culture – GFP/RFP fluorescence, OD600, single point, bacterial rRNA inhibitor project, primary screen (AID 720706)
Details: E. coli WT GFP vs humanized-ribosome RFP mutants, 24 h; GFP signal change (wild-type ribosome): stronger effect = lower value, DMSO median 0, no signal -100; OD600 change: measured here: OD600 growth, DMSO median 0, no signal -100; RFP signal change: measured here: RFP humanized mutant strains, DMSO median 0, no signal -100, concentration not given here

Question: What does the source list for `Cc1nn(-c2ccccc2)c(C)c1/C=N/NC(=O)CSc1nc2ccccc2c(=O)n1-c1ccccc1`?
Answer: GFP signal change (wild-type ribosome): 14.9% (inactive); OD600 change: 17.7%; RFP signal change: -2.02%

Question: Which results are given for `C[C@@H]1CN([C@@H](C)CO)C(=O)c2cc(-c3ccc(F)cc3)cnc2O[C@H]1CN(C)C(=O)c1ccncc1`?
Answer: GFP signal change (wild-type ribosome): 5.96% (inactive); OD600 change: 18.3%; RFP signal change: -6.6%

Question: Which results are given for `CNC[C@@H]1Oc2c(NC(=O)Nc3ccc(F)cc3)cccc2C(=O)N([C@@H](C)CO)C[C@@H]1C`?
Answer: GFP signal change (wild-type ribosome): 0.51% (inactive); OD600 change: 5.77%; RFP signal change: -0.32%

Question: For `CN1CCN(C(=O)c2ccc(-c3ccc(Br)cc3)o2)CC1`, which GFP signal change (wild-type ribosome) is on record?
Answer: -5.31% (inactive)

Question: And the OD600 change?
Answer: -1.78%

Question: And the RFP signal change?
Answer: 2.79%

Question: With `O=C(c1cccc(F)c1)N1C[C@H]2[C@@H](c3ccccc31)[C@@H](CO)N2C(=O)Cc1ccccc1` as the compound, how does the GFP signal change (wild-type ribosome) read?
Answer: 2.22% (inactive)

Question: And the OD600 change?
Answer: 9.86%

Question: And the RFP signal change?
Answer: -2.34%

Question: What does the source list for `CCC(=O)N1[C@@H](CO)[C@@H](c2ccccc2)C12CN(C(=O)Cc1ccccc1)C2`?
Answer: GFP signal change (wild-type ribosome): 2.16% (inactive); OD600 change: 3.77%; RFP signal change: -0.755%

Question: For `CCc1nc2ccccc2c(C(=O)NCc2ccc(OC)cc2)c1C`, which GFP signal change (wild-type ribosome) is on record?
Answer: -3.42% (inactive)

Question: What about the OD600 change of the same compound?
Answer: -5.87%

Question: What about the RFP signal change of the same compound?
Answer: -3.53%

Question: With `Cc1ccccc1S(=O)(=O)NC(=O)C1(C)CCN1C(=O)C1(c2ccc(Cl)cc2)CC1` (stereo not drawn) as the compound, how does the GFP signal change (wild-type ribosome) read?
Answer: -15.3% (active)

Question: And the OD600 change?
Answer: 13%

Question: What about the RFP signal change of the same compound?
Answer: 7.67%

Question: What does the source list for `COc1ccc(NC(=O)Nc2ccc3c(c2)CC(=O)N([C@H](C)CO)C[C@H](C)[C@H](CN(C)S(=O)(=O)c2ccccc2)O3)cc1`?
Answer: GFP signal change (wild-type ribosome): 0.245% (inactive); OD600 change: -2.9%; RFP signal change: 0.358%

Question: What does the source list for `C[C@@H]1CCCCO[C@H](CN(C)S(=O)(=O)c2cccs2)[C@H](C)CN([C@H](C)CO)C(=O)c2cc(NC(=O)c3ccccc3)ccc2O1`?
Answer: GFP signal change (wild-type ribosome): 0.541% (inactive); OD600 change: -5.5%; RFP signal change: 4.83%

Question: With `COc1ccc(S(=O)(=O)Nc2ccc3c(c2)C(=O)N([C@H](C)CO)C[C@@H](C)[C@@H](CN(C)CC2CCCCC2)O3)cc1` as the compound, how does the GFP signal change (wild-type ribosome) read?
Answer: 3.31% (inactive)

Question: And the OD600 change?
Answer: -3.13%

Question: What about the RFP signal change of the same compound?
Answer: -1.7%

Question: Which GFP signal change (wild-type ribosome) does the source give for `Cc1ccc(NC(=O)Nc2cc(-c3ccccc3)nn2C)cc1Cl` here?
Answer: -40.1% (active)

Question: And the OD600 change?
Answer: 5.55%

Question: And the RFP signal change?
Answer: -13.4%

Question: What does the source list for `CCOc1ccc2nc(C(=O)N3CCCC(C)C3)sc2c1` (stereo not drawn)?
Answer: GFP signal change (wild-type ribosome): -6.88% (inactive); OD600 change: -10.3%; RFP signal change: -0.532%

Question: For `O=C(c1ccc(F)cc1)N1CC(=O)N2[C@H](CO)[C@H](c3ccc(-c4ccccc4F)cc3)[C@@H]2C1`, which GFP signal change (wild-type ribosome) is on record?
Answer: 0.409% (inactive)

Question: What about the OD600 change of the same compound?
Answer: -9.64%

Question: And the RFP signal change?
Answer: 3.17%

Question: Which GFP signal change (wild-type ribosome) does the source give for `Cc1cccc(CSc2nc3c(c(=O)n2C)SCC3)c1` here?
Answer: -33.5% (active)

Question: What about the OD600 change of the same compound?
Answer: -21%

Question: What about the RFP signal change of the same compound?
Answer: -2.49%

Question: For `COc1ccc(C#Cc2cnc3c(c2)C(=O)N([C@H](C)CO)C[C@H](C)[C@H](CN(C)S(=O)(=O)c2ccc(F)cc2)O3)cc1OC`, which GFP signal change (wild-type ribosome) is on record?
Answer: -1.5% (inactive)

Question: What about the OD600 change of the same compound?
Answer: 6.11%

Question: What about the RFP signal change of the same compound?
Answer: 0.148%

Question: What does the source list for `COc1ccc2c3c(n(C)c2c1)[C@H](CO)N(CC1CCCCC1)CC31CCN(Cc2nccs2)CC1`?
Answer: GFP signal change (wild-type ribosome): 5.15% (inactive); OD600 change: -34.3%; RFP signal change: 21.2%

Question: With `Cn1cnc(S(=O)(=O)N2C[C@@H](O)COC[C@H]3O[C@H](CC(=O)N4CCN(c5ccccc5)CC4)CC[C@@H]32)c1` as the compound, how does the GFP signal change (wild-type ribosome) read?
Answer: 9.71% (inactive)

Question: What about the OD600 change of the same compound?
Answer: 22%

Question: And the RFP signal change?
Answer: -0.0733%

Question: Which GFP signal change (wild-type ribosome) does the source give for `Cc1nc2ccccc2nc1N/N=C/c1ccc(O)cc1O` here?
Answer: -17.1% (active)

Question: And the OD600 change?
Answer: -1%

Question: And the RFP signal change?
Answer: 6.07%

Question: Which GFP signal change (wild-type ribosome) does the source give for `COC(=O)C[C@@H]1C[C@H]2c3cc(NC(=O)NC4CCCC4)ccc3O[C@H]2[C@H](CO)O1` here?
Answer: -0.054% (inactive)

Question: And the OD600 change?
Answer: -2.88%

Question: What about the RFP signal change of the same compound?
Answer: 1.29%

Question: For `O=C(CCNC(=O)c1ccc(Br)cc1)Nc1cccc(S(=O)(=O)N2CCCCC2)c1`, which GFP signal change (wild-type ribosome) is on record?
Answer: -12.3% (inactive)

Question: What about the OD600 change of the same compound?
Answer: -43.3%

Question: And the RFP signal change?
Answer: 1.03%

Question: What does the source list for `CCS(=O)(=O)N1Cc2cc(C(=O)N(C)C)nc(-c3cccc(-c4ccc(C#N)cc4)c3)c2[C@H]1CCO`?
Answer: GFP signal change (wild-type ribosome): 1.6% (inactive); OD600 change: -8.16%; RFP signal change: 0.491%

Question: Which GFP signal change (wild-type ribosome) does the source give for `O=C(c1cccs1)N1CCC(c2nc3ccccc3s2)CC1` here?
Answer: -27.6% (inactive)

Question: What about the OD600 change of the same compound?
Answer: -25.9%

Question: What about the RFP signal change of the same compound?
Answer: 9.84%

Question: What does the source list for `CCOC(=O)C(C)n1nc(-c2ccccc2)c2ccccc2c1=O` (stereo not drawn)?
Answer: GFP signal change (wild-type ribosome): 2% (inactive); OD600 change: 4.27%; RFP signal change: -0.337%

Question: What does the source list for `CCCNC(=O)N1CC2(C1)[C@H](c1ccccc1)[C@@H](CO)N2C(=O)C1CC1`?
Answer: GFP signal change (wild-type ribosome): 2.01% (inactive); OD600 change: 4.92%; RFP signal change: -0.981%

Question: What does the source list for `CCOc1cc(NS(=O)(=O)c2ccc(OC)cc2)c(OCC)cc1NC(C)=O`?
Answer: GFP signal change (wild-type ribosome): 12.2% (inactive); OD600 change: 0.765%; RFP signal change: 1.03%

Question: Which results are given for `C[C@@H]1CN([C@@H](C)CO)S(=O)(=O)c2ccc(C#CCN(C)C)cc2O[C@@H]1CN(C)S(=O)(=O)c1cccc(F)c1`?
Answer: GFP signal change (wild-type ribosome): -0.828% (inactive); OD600 change: -6.54%; RFP signal change: 0.409%

Question: What does the source list for `Cc1nn(-c2ccccc2)c(Cl)c1/C=N/NC(=O)c1nn(C)cc1[N+](=O)[O-]`?
Answer: GFP signal change (wild-type ribosome): -30.3% (active); OD600 change: 4.85%; RFP signal change: 0.73%

Question: With `Cc1c(C(=O)NCC2CCCO2)sc2nc(-c3ccccc3)cn12` (stereo not drawn) as the compound, how does the GFP signal change (wild-type ribosome) read?
Answer: -4.79% (inactive)

Question: What about the OD600 change of the same compound?
Answer: -21.2%

Question: And the RFP signal change?
Answer: -7.98%

Question: For `O=C(Nc1cccc([N+](=O)[O-])c1)N1CCc2ccccc2C1`, which GFP signal change (wild-type ribosome) is on record?
Answer: -21.9% (active)

Question: And the OD600 change?
Answer: -13.6%

Question: What about the RFP signal change of the same compound?
Answer: -7.36%

Question: For `Cc1ccc(NC(=O)COC(=O)C2C3CC4OC(=O)C2C4C3)cc1Cl` (stereo not drawn), which GFP signal change (wild-type ribosome) is on record?
Answer: -1.3% (inactive)

Question: And the OD600 change?
Answer: -3.04%

Question: And the RFP signal change?
Answer: -5.78%

Question: Which GFP signal change (wild-type ribosome) does the source give for `O=C(NCc1nnnn1-c1ccc(Cl)cc1)c1ccc([N+](=O)[O-])o1` here?
Answer: -23% (active)

Question: What about the OD600 change of the same compound?
Answer: 2.62%

Question: What about the RFP signal change of the same compound?
Answer: -4.79%

Question: For `COC(=O)c1c(C)oc(C)c1S(=O)(=O)Nc1ccc(C(C)C)cc1`, which GFP signal change (wild-type ribosome) is on record?
Answer: -28.4% (active)

Question: What about the OD600 change of the same compound?
Answer: -12.4%

Question: And the RFP signal change?
Answer: -2.19%

Question: What does the source list for `CCc1noc(C)c1C(=O)OCC(=O)c1ccc(NC(=O)CC(C)C)cc1`?
Answer: GFP signal change (wild-type ribosome): -6.83% (inactive); OD600 change: -38.8%; RFP signal change: 4.13%

Question: What does the source list for `N#C[C@@H]1[C@H](c2ccccc2)[C@H](CO)N1C(=O)CN1CCOCC1`?
Answer: GFP signal change (wild-type ribosome): 13.7% (inactive); OD600 change: 21.2%; RFP signal change: 0.395%

Question: Which GFP signal change (wild-type ribosome) does the source give for `O=C1Oc2ccccc2C(=O)/C1=C/c1ccccc1O` here?
Answer: -24% (active)

Question: What about the OD600 change of the same compound?
Answer: -16.1%

Question: What about the RFP signal change of the same compound?
Answer: -3.67%

Question: Which GFP signal change (wild-type ribosome) does the source give for `Cc1cccc(-c2ccc([C@H]3[C@H](CO)N4CCCCN(S(=O)(=O)c5cn(C)cn5)C[C@@H]34)cc2)c1` here?
Answer: 2.02% (inactive)

Question: And the OD600 change?
Answer: 3.81%

Question: What about the RFP signal change of the same compound?
Answer: 1.54%

Question: With `CCC(=O)N(C)C[C@@H]1Oc2cc(C#CCOC)ccc2S(=O)(=O)N([C@@H](C)CO)C[C@@H]1C` as the compound, how does the GFP signal change (wild-type ribosome) read?
Answer: 2.66% (inactive)

Question: And the OD600 change?
Answer: 5.66%

Question: What about the RFP signal change of the same compound?
Answer: -0.769%

Question: For `Cc1ccc(CNC(=O)c2cc(-c3ccccc3C)n(CC3CC(c4cccc([N+](=O)[O-])c4)=NO3)n2)cc1` (stereo not drawn), which GFP signal change (wild-type ribosome) is on record?
Answer: 6.99% (inactive)

Question: What about the OD600 change of the same compound?
Answer: 10.7%

Question: And the RFP signal change?
Answer: -2.49%

Question: With `COc1cccc(N2C(=O)CN(Cc3ccccc3)C2=S)c1` as the compound, how does the GFP signal change (wild-type ribosome) read?
Answer: -8.56% (inactive)

Question: And the OD600 change?
Answer: -0.07%

Question: And the RFP signal change?
Answer: 3.96%

Question: Which results are given for `Cc1noc(C)c1S(=O)(=O)Nc1ccc2c(c1)C(=O)N([C@@H](C)CO)C[C@@H](C)[C@@H](CN(C)C)O2`?
Answer: GFP signal change (wild-type ribosome): 5.72% (inactive); OD600 change: -2.97%; RFP signal change: -0.906%
